“And” between values parts separate entries of the source, which are not always exact repeats. Equal entries are not always repeated. Records with an inconclusive call do not appear. Some structures have more than one record in an assay (separate samples or runs), and their calls can disagree. The source made the active and inactive calls. The calls were made as follows: active = hit-call score of the fitted dose curve at least 0.9, where 1 is the maximum; inconclusive = response in the unintended direction; inactive = score below 0.9.
Tests used:
Caspase-3 (Homo sapiens) = Caspase-3 (Homo sapiens) (UniProt P42574); assay: NVS_ENZ_hCASP3: NovaScreen (NVS) Enzymatic Assay for human Caspase 3 (CASP3) (AID 2283139)
Procedure, shortened: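 Recombinant human caspase-3 from E. coli with a fluorogenic substrate, read by fluorescence 1 h after dosing. Primary screen in duplicate at 25 uM. Actives (for example ≥30% inhibition) rerun as concentration-response up to 50 uM.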

[1] = target: human Beta-secretase (BACE), BACE1 (gene 23621) (UniProt P56817); assay: NVS_ENZ_hBACE: NovaScreen (NVS) Enzymatic Assay for human Beta-secretase (BACE) (AID 2283140);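 also: hits are inhibitors that reduce fluorescent substrate signal versus DMSO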
Procedure, shortened: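 Compounds were first tested in duplicate at 25 uM, then actives in concentration series, against recombinant BACE1 from SF9 cells. Enzyme activity was measured by fluorescence intensity 1 hour after dosing, with DMSO as negative control.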

[2] = target: human Caspase 8 (CASP8), CASP8 (gene 841) (UniProt Q14790); assay: NVS_ENZ_hCASP8: NovaScreen (NVS) Enzymatic Assay for human Caspase 8 (CASP8) (AID 2283146)
Procedure, shortened: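 E. coli-expressed enzyme was used in a cell-free fluorogenic substrate assay read 1 h after dosing. Loss of signal was scored relative to DMSO, and the primary screen was run in duplicate at 25 uM.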

[3] = target: human Caspase 10 (CASP10), CASP10 (gene 843) (UniProt Q92851); assay: NVS_ENZ_hCASP10: NovaScreen (NVS) Enzymatic Assay for human Caspase 10 (CASP10) (AID 2283133)
Procedure, shortened: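 Recombinant human caspase-10 from E. coli, cell-free fluorogenic substrate assay read 1 h after dosing. Primary duplicate screen at 25 uM; hits (e.g. ≥30% inhibition) run singly in concentration-response up to 50 uM, normalised to DMSO.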

[4] = target: human AKT serine/threonine Kinase 2 (AKT2), AKT2 (gene 208) (UniProt P31751); assay: NVS_ENZ_hAKT2: NovaScreen (NVS) Enzymatic Assay for human AKT serine/threonine Kinase 2 (AKT2) (AID 2283141)
Procedure, shortened: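 Cell-free fluorescence/electrophoretic mobility shift readout of recombinant human AKT2 activity, 1 h after chemical dosing. Duplicate primary screen at 25 uM, then singleton concentration-response up to 50 uM; loss of signal versus DMSO baseline.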

[5] = target: human Casein Kinase 2- alpha 2 beta 2 (CK2a2b2), CSNK2A1 (gene 1457) (UniProt P68400); assay: NVS_ENZ_hCK2a2b2: NovaScreen (NVS) Enzymatic Assay for human Casein Kinase 2- alpha 2 beta 2 (CK2a2b2) (AID 2283147)
Procedure, shortened: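 Cell-free recombinant CK2 α2β2 holoenzyme with a fluorescent peptide substrate; product separated by electrophoretic mobility shift and read 1 h after dosing. Single-point screen at 25 uM in duplicate; actives were followed with concentration-response up to 50 uM versus DMSO.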

Caspase-1 (Homo sapiens) = Caspase-1 (Homo sapiens) (UniProt P29466); assay: NVS_ENZ_hCASP1: NovaScreen (NVS) Enzymatic Assay for human Caspase 1 (CASP1) (AID 2283132)
Procedure, shortened: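 Cell-free enzymatic assay with E. coli-expressed recombinant protein; fluorescence intensity read 1 hour after dosing. Single-concentration duplicate screen at 25 uM, then concentration-response up to 50 uM; activity fitted relative to DMSO, loss of signal meaning inhibition.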

[6] = target: human Caspase 2 (CASP2), CASP2 (gene 835) (UniProt P42575); assay: NVS_ENZ_hCASP2: NovaScreen (NVS) Enzymatic Assay for human Caspase 2 (CASP2) (AID 2283135)
Procedure, shortened: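 E. coli-expressed enzyme in a cell-free protease assay, fluorescence read 1 h after dosing. Compounds at 25 uM in duplicate, with concentration-response up to 50 uM for hits; loss of signal against DMSO baseline.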

[7] = target: human Acid Phosphatase 1 (ACP1), ACP1 (gene 52) (UniProt P24666); assay: NVS_ENZ_hACP1: NovaScreen (NVS) Enzymatic Assay for human Acid Phosphatase 1 (ACP1) (AID 2283136)
Procedure, shortened: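 Recombinant enzyme expressed in Sf9 cells, tested cell-free; activity read by fluorescence with electrophoretic mobility shift separation of substrate and product, 1.5 h after dosing. Primary screen in duplicate at 25 uM, actives then run in concentration series; loss of signal versus DMSO.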

[8] = target: human Caspase 5 (CASP5), CASP5 (gene 838) (UniProt P51878); assay: NVS_ENZ_hCASP5: NovaScreen (NVS) Enzymatic Assay for human Caspase 5 (CASP5) (AID 2283137)
Procedure, shortened: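 E. coli-derived enzyme, cell-free, 2 h incubation, fluorescence intensity. 25 uM duplicate single-point; hits → concentration series to 50 uM. DMSO baseline, positive/negative controls on every plate.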

[9] = target: human AKT serine/threonine Kinase 1 (AKT1), AKT1 (gene 207) (UniProt P31749); assay: NVS_ENZ_hAKT1: NovaScreen (NVS) Enzymatic Assay for human AKT serine/threonine Kinase 1 (AKT1) (AID 2283138)
Procedure, shortened: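 Recombinant AKT1, specific substrate, cell-free; 1 h; fluorescence intensity/electrophoretic mobility shift. Duplicate single-point 25 uM, then singleton CRC max 50 uM. DMSO = negative control/baseline; signal loss = inhibition.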

[10] = target: human Aurora Kinase A - serine/threonine-protein Kinase 6 (AurA), AURKA (gene 6790) (UniProt O14965); assay: NVS_ENZ_hAurA: NovaScreen (NVS) Enzymatic Assay for human Aurora Kinase A - serine/threonine-protein Kinase 6 (AurA) (AID 2283142)
Procedure, shortened: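 Cell-free enzymatic assay with human Aurora A, 1 hour after dosing. Fluorescent substrate turnover detected after electrophoretic mobility shift separation of substrate and product. Screened at 25 uM, actives retested in concentration-response up to 50 uM.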

[11] = target: human Caspase 4 (CASP4), CASP4 (gene 837) (UniProt P49662); assay: NVS_ENZ_hCASP4: NovaScreen (NVS) Enzymatic Assay for human Caspase 4 (CASP4) (AID 2283143)
Procedure, shortened: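 The cell-free assay used E. coli-expressed enzyme with a fluorogenic substrate, read 2 h after dosing. Signal loss was scored versus DMSO. Screening was in duplicate at 25 uM, then singleton concentration-response up to 50 uM.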

[12] = target: human Dual Specificity Protein Phosphatase 3 (DUSP3), DUSP3 (gene 1845) (UniProt P51452); assay: NVS_ENZ_hDUSP3: NovaScreen (NVS) Enzymatic Assay for human Dual Specificity Protein Phosphatase 3 (DUSP3) (AID 2283152);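 also: phosphatase activity of recombinant human DUSP3 on a fluorogenic substrate without cells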
Procedure, shortened: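 Cell-free assay with recombinant human DUSP3 and fluorogenic substrate, read by fluorescence intensity. Primary screen ran duplicate at 25 uM; actives followed up in concentration series; loss of signal versus DMSO scored.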

[13] = target: human Elastase, ELANE (gene 1991) (UniProt P08246); assay: NVS_ENZ_hElastase: NovaScreen (NVS) Enzymatic Assay for human Elastase (AID 2283153)
Procedure, shortened: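 Cell-free elastase from human neutrophils, 1.5 h after dosing, activity read by absorbance. Primary screen in duplicate at 25 uM; hits (e.g., 30% inhibition) rerun in singleton concentration-response up to 50 uM, fitted versus DMSO.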

[14] = target: human AMP-activated Protein Kinase, alpha 1 (AMPKa1), PRKAA1 (gene 5562) (UniProt Q13131); assay: NVS_ENZ_hAMPKa1: NovaScreen (NVS) Enzymatic Assay for human AMP-activated Protein Kinase, alpha 1 (AMPKa1) (AID 2283130)
Procedure, shortened: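 Recombinant human AMPKα1 activity was measured cell-free by fluorescent substrate conversion with electrophoretic mobility-shift separation, 1 h after dosing. Duplicate single-point screening was at 25 uM; actives (≥30% inhibition) were retested in concentration-response up to 50 uM.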

[15] = target: human Colony Stimulating Factor 1 Receptor (CSF1R), CSF1R (gene 1436) (UniProt P07333); assay: NVS_ENZ_hCSF1R: NovaScreen (NVS) Enzymatic Assay for human Colony Stimulating Factor 1 Receptor (CSF1R) (AID 2283150)
Procedure, shortened: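 Cell-free recombinant human CSF1R kinase with fluorescent substrate, product separated by electrophoretic mobility shift; read 1 h after dosing. Primary screen at 25 uM in duplicate, actives then in concentration-response up to 50 uM, relative to DMSO.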

human AKT serine/threonine Kinase 2 (AKT2), AKT2 (gene 208), sequence (P31751 whole entry, looked up): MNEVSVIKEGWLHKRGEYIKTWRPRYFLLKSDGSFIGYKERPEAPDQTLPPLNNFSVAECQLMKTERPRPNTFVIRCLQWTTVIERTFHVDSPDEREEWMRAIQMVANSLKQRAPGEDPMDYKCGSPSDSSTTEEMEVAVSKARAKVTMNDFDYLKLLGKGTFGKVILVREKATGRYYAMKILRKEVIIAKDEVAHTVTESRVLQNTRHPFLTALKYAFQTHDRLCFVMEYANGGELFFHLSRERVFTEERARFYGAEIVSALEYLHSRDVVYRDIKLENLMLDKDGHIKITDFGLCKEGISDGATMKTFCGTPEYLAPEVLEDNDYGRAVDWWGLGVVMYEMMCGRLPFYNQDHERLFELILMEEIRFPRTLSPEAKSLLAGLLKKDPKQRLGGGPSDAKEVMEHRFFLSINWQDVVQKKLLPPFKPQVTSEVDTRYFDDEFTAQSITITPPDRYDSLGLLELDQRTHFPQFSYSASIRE
human Beta-secretase (BACE), BACE1 (gene 23621), sequence (P56817 whole entry, looked up): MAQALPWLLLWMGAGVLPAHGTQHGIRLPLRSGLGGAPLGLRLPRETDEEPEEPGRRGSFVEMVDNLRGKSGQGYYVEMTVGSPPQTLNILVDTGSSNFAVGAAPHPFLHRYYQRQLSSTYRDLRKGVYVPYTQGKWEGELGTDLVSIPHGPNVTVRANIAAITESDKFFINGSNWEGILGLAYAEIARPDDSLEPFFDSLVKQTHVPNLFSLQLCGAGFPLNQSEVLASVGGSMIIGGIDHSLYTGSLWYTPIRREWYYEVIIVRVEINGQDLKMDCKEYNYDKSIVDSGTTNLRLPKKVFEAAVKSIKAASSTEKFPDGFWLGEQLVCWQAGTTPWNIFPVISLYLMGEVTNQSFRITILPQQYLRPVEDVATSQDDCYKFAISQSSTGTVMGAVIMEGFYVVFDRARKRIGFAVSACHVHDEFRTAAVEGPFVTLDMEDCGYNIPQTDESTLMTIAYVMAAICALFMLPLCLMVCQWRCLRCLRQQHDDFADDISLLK
human Caspase 8 (CASP8), CASP8 (gene 841), sequence (Q14790 whole entry, looked up): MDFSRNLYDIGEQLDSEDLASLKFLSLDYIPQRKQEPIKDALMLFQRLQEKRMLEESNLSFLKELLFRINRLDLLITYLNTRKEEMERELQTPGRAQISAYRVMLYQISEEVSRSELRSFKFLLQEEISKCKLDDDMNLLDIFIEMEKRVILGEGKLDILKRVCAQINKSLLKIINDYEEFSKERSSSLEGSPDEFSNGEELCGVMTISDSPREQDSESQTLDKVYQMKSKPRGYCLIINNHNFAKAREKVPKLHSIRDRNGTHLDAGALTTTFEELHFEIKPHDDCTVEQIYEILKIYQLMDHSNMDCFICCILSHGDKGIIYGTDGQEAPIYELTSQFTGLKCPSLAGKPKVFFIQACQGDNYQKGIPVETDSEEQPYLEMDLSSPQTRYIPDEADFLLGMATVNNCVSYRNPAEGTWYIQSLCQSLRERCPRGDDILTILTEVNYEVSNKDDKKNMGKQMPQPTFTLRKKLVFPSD
human AKT serine/threonine Kinase 1 (AKT1), AKT1 (gene 207), sequence (P31749 whole entry, looked up): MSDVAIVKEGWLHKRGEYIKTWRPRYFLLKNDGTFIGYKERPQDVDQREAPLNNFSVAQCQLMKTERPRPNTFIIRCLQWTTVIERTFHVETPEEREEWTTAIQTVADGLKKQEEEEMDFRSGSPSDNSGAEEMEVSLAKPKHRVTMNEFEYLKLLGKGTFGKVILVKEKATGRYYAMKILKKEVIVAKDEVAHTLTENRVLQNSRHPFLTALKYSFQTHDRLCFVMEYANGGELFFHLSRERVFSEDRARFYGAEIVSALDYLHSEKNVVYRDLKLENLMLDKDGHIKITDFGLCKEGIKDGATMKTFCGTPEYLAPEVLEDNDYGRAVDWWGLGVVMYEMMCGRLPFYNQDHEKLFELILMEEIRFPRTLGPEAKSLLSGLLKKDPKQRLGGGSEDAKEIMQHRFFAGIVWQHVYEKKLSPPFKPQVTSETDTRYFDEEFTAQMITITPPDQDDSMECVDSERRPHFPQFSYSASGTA
Caspase-3 (Homo sapiens), sequence (P42574 whole entry, looked up): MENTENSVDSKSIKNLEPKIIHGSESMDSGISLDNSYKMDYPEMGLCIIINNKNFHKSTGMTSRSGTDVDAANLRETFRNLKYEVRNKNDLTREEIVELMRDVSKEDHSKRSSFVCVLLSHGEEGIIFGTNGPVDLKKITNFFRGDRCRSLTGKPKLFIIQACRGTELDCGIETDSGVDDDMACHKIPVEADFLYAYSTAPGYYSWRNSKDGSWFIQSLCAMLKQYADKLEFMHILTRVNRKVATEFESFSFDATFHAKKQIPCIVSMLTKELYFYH
human Aurora Kinase A - serine/threonine-protein Kinase 6 (AurA), AURKA (gene 6790), sequence (O14965 whole entry, looked up): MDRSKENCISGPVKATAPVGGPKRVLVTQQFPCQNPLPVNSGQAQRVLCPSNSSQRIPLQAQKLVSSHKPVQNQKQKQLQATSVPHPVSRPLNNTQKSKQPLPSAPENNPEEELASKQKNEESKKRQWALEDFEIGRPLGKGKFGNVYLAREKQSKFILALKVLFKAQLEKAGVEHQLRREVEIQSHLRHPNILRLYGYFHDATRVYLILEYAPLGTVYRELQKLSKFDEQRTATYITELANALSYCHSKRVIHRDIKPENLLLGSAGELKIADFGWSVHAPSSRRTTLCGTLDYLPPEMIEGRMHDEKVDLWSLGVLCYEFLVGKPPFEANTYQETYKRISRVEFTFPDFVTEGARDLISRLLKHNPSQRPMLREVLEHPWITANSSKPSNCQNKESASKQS
human Caspase 5 (CASP5), CASP5 (gene 838), sequence (P51878 whole entry, looked up): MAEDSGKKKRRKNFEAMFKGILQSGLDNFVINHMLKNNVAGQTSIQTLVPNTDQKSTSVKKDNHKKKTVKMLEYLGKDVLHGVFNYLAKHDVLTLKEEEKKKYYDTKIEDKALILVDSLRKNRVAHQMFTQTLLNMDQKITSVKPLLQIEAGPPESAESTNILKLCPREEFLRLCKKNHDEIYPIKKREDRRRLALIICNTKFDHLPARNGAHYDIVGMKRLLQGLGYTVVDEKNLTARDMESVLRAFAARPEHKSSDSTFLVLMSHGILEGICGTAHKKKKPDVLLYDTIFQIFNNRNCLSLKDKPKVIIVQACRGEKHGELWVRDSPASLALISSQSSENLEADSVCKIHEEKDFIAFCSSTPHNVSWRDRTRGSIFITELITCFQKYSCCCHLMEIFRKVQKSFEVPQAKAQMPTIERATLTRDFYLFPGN
Caspase-1 (Homo sapiens), sequence (P29466 whole entry, looked up): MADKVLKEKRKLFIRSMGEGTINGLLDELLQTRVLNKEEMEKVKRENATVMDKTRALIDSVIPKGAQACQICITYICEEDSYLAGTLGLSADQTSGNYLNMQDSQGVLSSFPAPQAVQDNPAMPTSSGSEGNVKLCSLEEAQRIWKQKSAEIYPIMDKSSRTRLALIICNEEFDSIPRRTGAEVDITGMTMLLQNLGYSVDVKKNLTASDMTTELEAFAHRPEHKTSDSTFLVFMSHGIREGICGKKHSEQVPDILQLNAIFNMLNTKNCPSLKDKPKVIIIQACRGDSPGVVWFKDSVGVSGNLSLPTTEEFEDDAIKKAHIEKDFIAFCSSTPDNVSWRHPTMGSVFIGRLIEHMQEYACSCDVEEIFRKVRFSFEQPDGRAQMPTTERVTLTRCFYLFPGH
human Casein Kinase 2- alpha 2 beta 2 (CK2a2b2), CSNK2A1 (gene 1457), sequence (P68400 whole entry, looked up): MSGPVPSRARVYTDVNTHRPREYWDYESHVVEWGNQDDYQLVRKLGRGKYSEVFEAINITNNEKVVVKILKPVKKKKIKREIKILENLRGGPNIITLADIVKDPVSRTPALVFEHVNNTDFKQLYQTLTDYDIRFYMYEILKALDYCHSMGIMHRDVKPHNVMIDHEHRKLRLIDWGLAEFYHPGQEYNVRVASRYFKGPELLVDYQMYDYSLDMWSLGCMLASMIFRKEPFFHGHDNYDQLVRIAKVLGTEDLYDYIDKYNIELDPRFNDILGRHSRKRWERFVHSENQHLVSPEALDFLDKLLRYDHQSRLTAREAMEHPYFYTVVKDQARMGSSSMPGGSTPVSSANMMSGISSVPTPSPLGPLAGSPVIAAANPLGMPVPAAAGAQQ
human Acid Phosphatase 1 (ACP1), ACP1 (gene 52), sequence (P24666 whole entry, looked up): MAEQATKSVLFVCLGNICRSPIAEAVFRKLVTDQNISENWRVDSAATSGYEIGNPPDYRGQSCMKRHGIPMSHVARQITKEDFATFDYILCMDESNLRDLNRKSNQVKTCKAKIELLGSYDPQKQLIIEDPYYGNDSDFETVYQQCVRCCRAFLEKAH
human Elastase, ELANE (gene 1991), sequence (P08246 whole entry, looked up): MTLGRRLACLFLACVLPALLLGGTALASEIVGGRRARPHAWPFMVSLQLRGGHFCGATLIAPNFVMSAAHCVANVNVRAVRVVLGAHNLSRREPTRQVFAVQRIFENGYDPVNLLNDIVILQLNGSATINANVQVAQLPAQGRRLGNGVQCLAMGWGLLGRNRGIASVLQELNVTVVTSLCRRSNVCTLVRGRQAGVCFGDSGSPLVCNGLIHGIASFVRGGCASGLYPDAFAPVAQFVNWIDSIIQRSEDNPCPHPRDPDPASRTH
human Caspase 4 (CASP4), CASP4 (gene 837), sequence (P49662 whole entry, looked up): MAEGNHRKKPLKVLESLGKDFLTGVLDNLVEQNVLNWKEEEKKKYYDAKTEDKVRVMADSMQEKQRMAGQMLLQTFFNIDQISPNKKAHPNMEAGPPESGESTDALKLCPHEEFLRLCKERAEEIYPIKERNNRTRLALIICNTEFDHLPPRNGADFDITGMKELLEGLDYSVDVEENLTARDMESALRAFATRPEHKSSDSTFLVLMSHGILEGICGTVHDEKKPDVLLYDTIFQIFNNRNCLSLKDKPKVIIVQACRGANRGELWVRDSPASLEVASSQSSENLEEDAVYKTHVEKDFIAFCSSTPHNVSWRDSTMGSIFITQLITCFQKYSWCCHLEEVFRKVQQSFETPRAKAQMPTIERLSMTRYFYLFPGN
human Dual Specificity Protein Phosphatase 3 (DUSP3), DUSP3 (gene 1845), sequence (P51452 whole entry, looked up): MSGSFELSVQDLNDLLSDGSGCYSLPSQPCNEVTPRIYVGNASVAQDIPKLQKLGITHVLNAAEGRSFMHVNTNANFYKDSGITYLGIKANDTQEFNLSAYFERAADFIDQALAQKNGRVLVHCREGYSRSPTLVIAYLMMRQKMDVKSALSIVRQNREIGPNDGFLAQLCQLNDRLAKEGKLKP

SMILES: CC(C)=CC1C(C(=O)OCN2C(=O)C3=C(CCCC3)C2=O)C1(C)C (stereo not given)
- AC50 (Caspase-3 (Homo sapiens)): 18.1 µM (active)
- AC50 [1]: 25 µM (active)
- AC50 [2]: 25 µM (active)

SMILES: COP(=O)(NC(C)=O)SC (stereo not given)
- outcome (Caspase-3 (Homo sapiens)): inactive

SMILES: CON=C(C(=O)OC)c1ccccc1CON=C(C)c1cccc(C(F)(F)F)c1
- outcome [1]: inactive

SMILES: O=C(O)c1cc(Oc2ccc(C(F)(F)F)cc2Cl)ccc1[N+](=O)[O-]
- outcome [3]: inactive
- outcome [4]: inactive
- outcome [2]: inactive
- outcome [5]: inactive

SMILES: S=C1NCCN1
- outcome (Caspase-1 (Homo sapiens)): inactive
- outcome [6]: inactive
- outcome [7]: inactive
- outcome [8]: inactive
- outcome [9]: inactive
- outcome [1]: inactive
- outcome [10]: inactive
- outcome [11]: inactive
- outcome [2]: inactive
- outcome [12]: inactive
- outcome [13]: inactive

SMILES: CCc1cccc(CC)c1N(COC)C(=O)CCl
- outcome [3]: inactive

SMILES: Nc1c(Cl)cc([N+](=O)[O-])cc1Cl
- outcome [9]: inactive
- outcome [4]: inactive

SMILES: CSc1nc(NC(C)C)nc(NC(C)C)n1
- outcome (Caspase-1 (Homo sapiens)): inactive
- outcome [4]: inactive

SMILES: C#CC(C)(C)NC(=O)c1cc(Cl)cc(Cl)c1
- outcome (Caspase-1 (Homo sapiens)): inactive

SMILES: Cc1cc(C2CC2)nc(Nc2ccccc2)n1
- outcome [14]: inactive
- outcome (Caspase-1 (Homo sapiens)): inactive

SMILES: CC(C)[C@H](C(=O)O[C@H](C#N)c1cccc(Oc2ccccc2)c1)c1ccc(Cl)cc1
- outcome (Caspase-1 (Homo sapiens)): inactive
- AC50 [1]: 1.19 µM (active)
- outcome [10]: inactive
- outcome [13]: inactive

SMILES: CCC(CC)Nc1c([N+](=O)[O-])cc(C)c(C)c1[N+](=O)[O-]
- outcome [1]: inactive

SMILES: CCOP(=S)(OCC)SCCSCC
- outcome (Caspase-3 (Homo sapiens)): inactive

SMILES: CCCCOC(=O)c1ccccc1C(=O)O
- outcome [9]: inactive
- outcome [1]: inactive

SMILES: CCOP(=O)(SC(C)CC)N1CCSC1=O (stereo not given)
- outcome [9]: inactive

SMILES: CN(C)[C@@H]1C(=O)C(C(N)=O)=C(O)[C@@]2(O)C(=O)C3=C(O)c4c(O)cccc4[C@@](C)(O)[C@H]3[C@H](O)[C@@H]12
- AC50 [14]: 2.4 µM (active)
- AC50 (Caspase-1 (Homo sapiens)): 11.6 µM (active)
- AC50 [6]: 10.8 µM (active)
- AC50 [7]: 23.1 µM (active)
- AC50 [8]: 5.15 µM (active) and 683 nM (active)
- AC50 [1]: 12.6 µM (active) and 7.9 µM (active)
- AC50 [10]: 29.4 µM (active)
- AC50 [11]: 11.9 µM (active)
- AC50 [2]: 15.8 µM (active)
- outcome [2]: inactive
- AC50 [5]: 23.1 µM (active)
- AC50 [15]: 12.5 µM (active)
- AC50 [12]: 2.62 µM (active)
